The source of these data is PubChem BioAssay AID1985 (Southern Research Specialized Biocontainment Screening …, 2009).

The structures appear in SMILES notation. In all, about 2,300 compounds went through this assay and about 1,000 (43%) were called active. No rule for the calls is given here. The set was probably picked from earlier hits. Some of the results follow. Potency and affinity values are given separately.

A word on the inhibition: it is the drop in the measured response relative to a control, in per cent.

The test in a line: modified counter assay using GFP fluorescence, PhoP regulon inhibitor project, dose response (AID 1985). The conditions noted are these: S. Typhi, 4 h; series mostly up to 150 µM; inhibition: at the top concentration.
With `O=C(N/N=C/c1cccnc1)c1cccc(Cl)c1`, the “inhibition” value was -34.7% (inactive).
The figure for `Nc1nonc1-n1nnc(C(=O)N/N=C/c2ccccc2O)c1CN1CCCC1` is 38.2% (inactive); for `Nc1cc(=O)[nH]c(=S)n1-c1cccc(C(F)(F)F)c1` it is 21.7% (inactive); for `O=C1c2[nH]nc(-c3ccccc3O)c2C(c2ccc(F)cc2)N1CC1CCCO1` (centres undefined) it is 7.59% (inactive).
The figure for `C=CCNC(=O)NC(=O)COC(=O)/C(C#N)=C/c1ccc(OC)cc1` is 11% (inactive); for `N#CCCn1ncc2ccccc21` it is -15.1% (inactive); for `Cc1c(C)c2ccc(OC(C)C(=O)N[C@@H](Cc3c[nH]c4ccccc34)C(=O)O)c(C)c2oc1=O` (some centres undefined) it is -7.47% (inactive).
The figure for `CCN(CC)Cc1c(C(=O)N/N=C/c2cccc3ccccc23)nnn1-c1nonc1N` is -0.25% (inactive); for `Cc1ccc(N=Cc2cc(Br)cc(Cl)c2O)cc1` it is 14.3% (inactive).
With `COc1ccc(/C=N/NC(=O)c2cccnc2)cc1`, the “inhibition” value was 10.5% (inactive).
As to `Cc1cc(C(=O)Cn2cncn2)c(C)n1CCc1ccc(F)cc1`, the “inhibition” value was -9.81% (inactive).
Regarding `O=C(CCN1CCOCC1)Nc1ccccc1`, the “inhibition” value is 7.63% (inactive).
The figure for `COc1ccc(Cl)cc1NC(=O)CCN1CCOCC1` is -23.1% (inactive).
On to `CCCNC(=O)COc1ncnc2sc(C)c(C)c12`, for which the “inhibition” value was 2.57% (inactive).
The figure for `Cc1cc(C)cc(N(C(=O)CNC(=O)c2cccs2)C(C(=O)NC2CCCC2)c2cccnc2)c1` (centres undefined) is -9.22% (inactive); for `Cc1c(C2(O)C(=O)Nc3ccc(F)cc32)c(=O)n(-c2ccccc2)n1C` (centres undefined) it is 0.39% (inactive); for `C=CCOC(=O)C1=C(C)NC2(O)c3ccccc3C(=O)C12O` (centres undefined) it is 0.1% (inactive).
`N#C/C(=C\c1ccc(O)c(O)c1)C(=O)NCc1ccccc1`: the “inhibition” value is 38.4% (inactive).
Then `CC1CCN(CCCCOc2ccc(Cl)cc2)CC1`, with 20.8% (inactive); and `Cc1c(C)n(C)c2ccc(C(=O)NCCCN3CCCC3)cc12`, with 28.8% (inactive); and `Cn1c(CN2CCCC2)nc2cc(NC(=O)COc3ccc(Cl)cc3)ccc21`, with 24.1% (inactive).
In the case of `CCc1nn(CCCN2CCN(c3cccc(Cl)c3)CC2)c(=O)n1CCOc1ccccc1`, the “inhibition” value is 9.36% (inactive).
Then `Cc1ccc(-c2nnc3sc(-c4ccncc4)nn23)cc1`, with 25.5% (inactive); and `COc1ccc(C2C(C(=O)N3CCC4(CC3)OCCO4)CC(=O)N2c2ccc(OC)cc2)cc1` (centres undefined), with 12.2% (inactive).
Take `O=C(c1ccc2c(c1)[nH]c(=S)n1c3ccccc3nc21)N1CCN(c2cccc(Cl)c2)CC1`: the “inhibition” value was 14.9% (inactive).
`CCNC(=S)Nc1cccc(S(=O)(=O)Nc2ccccc2OC)c1`: the “inhibition” value is 18.7% (inactive).
Then `O=S(=O)(Nc1ncccn1)c1ccc(NC(=S)Nc2ccccc2Cl)cc1`, with 36.4% (inactive).
The figure for `COC(=O)Cc1ccc(NC(=S)NCc2ccc(Cl)cc2)cc1` is -22.3% (inactive).
Take `COc1cc(NS(=O)(=O)c2ccc(NC(=S)Nc3ccccc3)cc2)nc(OC)n1`: the “inhibition” value is 36.1% (inactive).
In the case of `Cc1ccc(C)c(SCC(=O)Nc2ccc(S(=O)(=O)Nc3ncccn3)cc2)c1`, the “inhibition” value was 34.1% (inactive).
The figure for `NC(N)=NC(N)=Nc1cccc2ccccc12` is 18% (inactive).
With `CCNC(=O)c1ccc(C2SCC(=O)N2CCc2ccccc2)cc1` (centres undefined), the “inhibition” value was 16.7% (inactive).
Then `COc1cccc(NC(=O)COC(=O)Cc2ccccc2[N+](=O)[O-])c1`, with -2.16% (inactive); and `COc1ccc(NC(=O)CN(C)S(=O)(=O)c2ccc(Cl)cc2)cc1Cl`, with 21.3% (inactive).
For the molecule `Oc1ccccc1N=Cc1c(O)ccc2oc3c(c12)CCCC3`, the “inhibition” value was -7.38% (inactive).
The figure for `CC(=O)NCc1ccc(C(=O)CSc2nnc(-c3ccncc3)n2Cc2ccccc2)o1` is -20.9% (inactive); for `Cc1[nH]c2ccccc2c1/C=N/Nc1nc2ccccc2[nH]1` it is 7.61% (inactive).
Then `O=C(CN(CCc1ccccc1)C(=O)CNS(=O)(=O)c1ccc(F)cc1)NCC1CCCO1` (centres undefined), with 13.2% (inactive); and `COc1ccc(/C=N/NC(=O)c2ccc3c(c2)OCO3)cc1`, with 28.6% (inactive); and `OCn1ncn(-c2ccccc2)c1=S`, with -2.16% (inactive).
Then `CCN(CC)/C(N)=N/c1nc(C)cc(C)n1`, with -12.9% (inactive); and `c1ccc(-c2nnc(-c3c[nH]c4ccccc34)nc2-c2ccccc2)cc1`, with 13.8% (inactive).
In the case of `COC(=O)c1ccc(S(=O)(=O)N2CCC(c3nc4ccccc4o3)CC2)cc1`, the “inhibition” value is 6.39% (inactive).
The figure for `Cc1cc(N2CCN(C3CCCCC3)CC2)nc2cccc(O)c12` is 21.3% (inactive); for `O=C(CN1C2=NCCCN2c2ccccc21)c1ccc2c(c1)OCO2` it is 28% (inactive); for `O=C(CN1C2=NCCCN2c2ccccc21)c1ccc([N+](=O)[O-])cc1` it is 24.9% (inactive).
The figure for `CC(C)N=C1NN=C(c2ccc(F)cc2)CS1` is -1.37% (inactive).
Take `Cc1cccn2c(=O)c3cc(C(=O)NCC4CCCO4)c(=N)n(C4CCCC4)c3nc12` (centres undefined): the “inhibition” value is -27.2% (inactive).
Then `Cn1cc(S(=O)(=O)NCC2CCCO2)c(=O)n(C)c1=O` (centres undefined), with 7.24% (inactive); and `COc1ccc(Cn2c(=N)c(C(=O)NCC3CCCO3)cc3c(=O)n4ccccc4nc32)cc1` (centres undefined), with 28.2% (inactive); and `COc1ccccc1Nc1nc(NCC2CCCO2)c2ccccc2n1` (centres undefined), with 33.1% (inactive).
The figure for `COc1ccc(Nc2nnc(SCC3CCCO3)s2)cc1` (centres undefined) is -4% (inactive); for `COc1ccc(CCn2c(=N)c(C(=O)NCC3CCCO3)cc3c(=O)n4ccccc4nc32)cc1` (centres undefined) it is 0.56% (inactive); for `COc1ccc(Nc2nc(NCC3CCCO3)c3ccccc3n2)c(OC)c1` (centres undefined) it is 22.7% (inactive).
The figure for `CCN(CC)S(=O)(=O)c1cc(NC(=O)C2Cc3ccccc3C(=O)O2)ccc1C` (centres undefined) is -9.8% (inactive); for `O=C1c2ccc3c4c(ccc(c24)C(=O)N1c1cccc(O)c1)C(=O)N(c1cccc(O)c1)C3=O` it is -6.67% (inactive).
For `Cc1c(C(=O)O)sc(=S)n1-c1ccc(Cl)cc1`, the “inhibition” value is -13.2% (inactive).
Then `Cc1cccc(N2C(=O)CS/C2=N\NC(=O)c2ccc(Br)cc2)c1C`, with 31.3% (inactive); and `O=C1CSC(=S)N1c1cccnc1`, with 28.8% (inactive); and `Cc1nn(C)c(C)c1NC(=O)c1ccc(S(=O)(=O)N(C)C)cc1`, with 19.6% (inactive).
Then `COc1ccc(CCNC(=O)Cn2c(=O)n(CC3CCCO3)c(=O)c3ccccc32)cc1OC` (centres undefined), with -10.2% (inactive); and `O=C(CSCc1ccccc1)Nc1cccc(C(=O)Nc2ccc(C(=O)O)cc2)c1`, with 6.57% (inactive).
With `O=C(Nc1ccc(F)cc1)c1ccc2snnc2c1`, the “inhibition” value was -4.49% (inactive).
Then `CC(C)[C@@H](C(=O)NC1CCCC1)N1C(=O)N2CCc3c([nH]c4ccccc34)[C@@]2(C)C1=O`, with 2.6% (inactive); and `[O-][n+]1onc2c1CCc1[nH]c(-c3ccccc3)nc1-2`, with -1.13% (inactive); and `COc1ccc(NC(=O)C(Cc2ccccc2)n2cccc2)cc1` (centres undefined), with 25.1% (inactive).
Then `COc1ccc(C(=O)Oc2ccc(/C=N/O)cc2)cc1`, with 17.2% (inactive).
Then `COc1cc(/C=C/C(=O)O)cc2c1OCCO2`, with 12.8% (inactive); and `CC(=O)c1cc(O)c2ccccc2c1O`, with 24.3% (inactive); and `O=C(Cn1c(=O)oc2cc(S(=O)(=O)N3CCCC3)ccc21)N1CCN(c2ccccc2F)CC1`, with -11.8% (inactive).
Regarding `CCOC(=O)N1CCN(C(=S)NC(=O)c2ccc(Br)cc2)CC1`, the “inhibition” value was -14% (inactive).
On to `O=C(Nc1ccc(Cl)cc1)N1CCCN(Cc2ccccc2F)C1`, for which the “inhibition” value is -17.4% (inactive).
Then `CCN1CCN(C(=O)Nc2ccc(Cc3ccc(NC(=O)N4CCN(CC)CC4)cc3)cc2)CC1`, with 34.3% (inactive).
Then `CN1CCCN(S(=O)(=O)c2ccc3c(c2)OCCO3)CC1`, with 1.55% (inactive).
